# This is part of a sample that, as a whole, favours compounds with a hit. Of some 79,000 tested, about 15% had one in any assay. A number with no mark means an inactive call. Active and inactive are the calls of the source. No stated cut-off is given here; in the data, active means growth inhibition above about 70%; inactive means the rest.
# Test: NCI Yeast Anticancer Drug Screen. Data for the sgs1 strain (AID 173);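 further: 0% = growth of vehicle-only control cultures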
# Details: S. cerevisiae sgs1 mutant, at 3.7 µM, stronger effect = higher value
# Method in brief: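 Each compound was added to cultures of the altered yeast strain. Growth was recorded, and inhibition was derived by comparison with vehicle controls.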
row,SMILES,growth inhibition
1,COc1ccc2nc3cccc([N+](=O)[O-])c3c(NCCNCCN(C)C)c2c1,-1%
2,Cc1cccc(/C=N/NC(=S)NC2CCCCC2)n1,-2%
3,COC(=O)C(=O)c1c(-c2ccc(Cl)c(Cl)c2)[nH]c2[nH]n(-c3ccccc3)c(=O)c2c1=O,-1%
4,c1ccc([P+](CCN2Cc3ccccc3C2)(c2ccccc2)c2ccccc2)cc1,35%
5,Cc1cc(C)c2[s+]snc2c1,7%
6,CC(C)(Br)C(=O)/C=C/c1ccccc1,50%
7,Cc1ccc(S(=O)(=O)NC(=O)C2C(=O)CC3(CCCCC3)CC2=O)cc1,-8%
8,NC(=S)N1N=C2c3ccccc3CC[C@H]2[C@@H]1c1ccc(Cl)cc1,33%
9,O=[N+]([O-])/C=C/c1cc2ccc3ccccc3c2[nH]1,72% (active)
10,O=C1C(=C2CCCC2)CCC1CN1CCCCC1 (configuration not stated),30%
11,OC(CC(O)(C(F)(F)F)C(F)(F)F)c1ccc(C(O)CC(O)(C(F)(F)F)C(F)(F)F)cc1 (configuration not stated),26%
12,COc1cc2c(cc1OC)[C@@H](Nc1ccc(C#N)cc1)C1COC(=O)[C@@H]1C2c1cc(OC)c(O)c(OC)c1 (some centres not stated),-14%
13,O=c1cccccc1[O-].O=c1cccccc1[O-].O=c1cccccc1[O-].[Eu+3],1%
14,O=C1c2ccccc2C(=O)c2sc(Nc3ccccc3Cl)nc21,16%
15,NC(CCCCCCCCCCCCC(N)C(=O)c1ccccc1)C(=O)c1ccccc1 (configuration not stated),-7%
16,CC1=C(C)C(=O)C2=C(OCCO2)C1=O,23%
17,c1ccc(-c2cc(C3CO3)c3ccccc3n2)cc1 (configuration not stated),1%
18,S=C1C(=Nc2ccccc2)N(c2ccccc2)/C(=N\c2ccccn2)N1c1ccccc1,4%

row,SMILES,growth inhibition
1,CCC(OC(C)=O)C1CC(C(C)C)CCC1C (configuration not stated),1%
2,CC(C)=CCc1c2c(c(O)c3c(=O)c(-c4ccc(O)c(O)c4)coc13)C=CC(C)(C)O2,-36%
3,O=C(NC(N1CCN(c2cc3c(cc2F)c(=O)c(C(=O)O)cn3C2CC2)CC1)(C(F)(F)F)C(F)(F)F)c1ccccc1,-2%
4,Fc1cc(F)c(F)c(S)c1F,-37%
5,COc1ccc2cc3c4cc5c(cc4cc[n+]3cc2c1OC)OCO5,28%
6,CCCCCCCCNCCCCCCCC,30%
7,Nc1cc(Cl)ccc1Nc1ccccc1,-36%
8,O=C(/C(=C/c1ccc(O)cc1)c1ccccc1)c1ccccc1,-13%
9,O=Cc1ccccc1C=O,-25%
10,C1=CCN([B-](c2ccccc2)[C+]2CCCCC2)C=C1,-2%
11,CC/C(=C(\c1ccccc1)c1ccc(OCC[N+](C)(C)C)cc1)c1ccccc1,65%
12,O=S(=O)(c1cccc(C(F)(F)F)c1)N1c2ccccc2-n2cccc2C1c1cccnc1 (configuration not stated),-21%
13,Nc1ccc2c(c1)C(=O)c1c(F)cccc1-2,0%
14,CN(C)/C(=N/C(=S)Nc1ccccc1)SCc1ccccc1,0%
15,CCN(CC)C(=S)N/N=C(\C)c1ccccc1O,5%
16,CC(C)OC(=O)NNc1cc(Cl)ccc1Cl,10%
17,CC(C)CCC[C@@H](C)[C@H]1CC[C@H]2[C@@H]3CC[C@H]4C[C@H](N)CC[C@]4(C)[C@H]3CC[C@]12C,-22%
18,O=C1c2ccccc2-c2ccc(N=Cc3ccccc3)cc21,-11%

# Same assay, conditions: S. cerevisiae sgs1 mutant, at 11.0 µM, stronger effect = higher value
row,SMILES,growth inhibition
1,COc1ccc2nc3cccc([N+](=O)[O-])c3c(NCCNCCN(C)C)c2c1,0%
2,Cc1cccc(/C=N/NC(=S)NC2CCCCC2)n1,9%
3,COC(=O)C(=O)c1c(-c2ccc(Cl)c(Cl)c2)[nH]c2[nH]n(-c3ccccc3)c(=O)c2c1=O,60%
4,c1ccc([P+](CCN2Cc3ccccc3C2)(c2ccccc2)c2ccccc2)cc1,53%
5,Cc1cc(C)c2[s+]snc2c1,8%
6,CC(C)(Br)C(=O)/C=C/c1ccccc1,66%
7,Cc1ccc(S(=O)(=O)NC(=O)C2C(=O)CC3(CCCCC3)CC2=O)cc1,4%
8,NC(=S)N1N=C2c3ccccc3CC[C@H]2[C@@H]1c1ccc(Cl)cc1,46%
9,O=[N+]([O-])/C=C/c1cc2ccc3ccccc3c2[nH]1,89% (active)
10,O=C1C(=C2CCCC2)CCC1CN1CCCCC1 (configuration not stated),63%
11,OC(CC(O)(C(F)(F)F)C(F)(F)F)c1ccc(C(O)CC(O)(C(F)(F)F)C(F)(F)F)cc1 (configuration not stated),87% (active)
12,COc1cc2c(cc1OC)[C@@H](Nc1ccc(C#N)cc1)C1COC(=O)[C@@H]1C2c1cc(OC)c(O)c(OC)c1 (some centres not stated),-2%
13,O=c1cccccc1[O-].O=c1cccccc1[O-].O=c1cccccc1[O-].[Eu+3],26%
14,O=C1c2ccccc2C(=O)c2sc(Nc3ccccc3Cl)nc21,82% (active)
15,NC(CCCCCCCCCCCCC(N)C(=O)c1ccccc1)C(=O)c1ccccc1 (configuration not stated),82% (active)
16,CC1=C(C)C(=O)C2=C(OCCO2)C1=O,-14%
17,c1ccc(-c2cc(C3CO3)c3ccccc3n2)cc1 (configuration not stated),19%
18,S=C1C(=Nc2ccccc2)N(c2ccccc2)/C(=N\c2ccccn2)N1c1ccccc1,66%

row,SMILES,growth inhibition
1,CCC(OC(C)=O)C1CC(C(C)C)CCC1C (configuration not stated),6%
2,CC(C)=CCc1c2c(c(O)c3c(=O)c(-c4ccc(O)c(O)c4)coc13)C=CC(C)(C)O2,91% (active)
3,O=C(NC(N1CCN(c2cc3c(cc2F)c(=O)c(C(=O)O)cn3C2CC2)CC1)(C(F)(F)F)C(F)(F)F)c1ccccc1,1%
4,Fc1cc(F)c(F)c(S)c1F,-27%
5,COc1ccc2cc3c4cc5c(cc4cc[n+]3cc2c1OC)OCO5,83% (active)
6,CCCCCCCCNCCCCCCCC,94% (active)
7,Nc1cc(Cl)ccc1Nc1ccccc1,-35%
8,O=C(/C(=C/c1ccc(O)cc1)c1ccccc1)c1ccccc1,16%
9,O=Cc1ccccc1C=O,-15%
10,C1=CCN([B-](c2ccccc2)[C+]2CCCCC2)C=C1,6%
11,CC/C(=C(\c1ccccc1)c1ccc(OCC[N+](C)(C)C)cc1)c1ccccc1,99% (active)
12,O=S(=O)(c1cccc(C(F)(F)F)c1)N1c2ccccc2-n2cccc2C1c1cccnc1 (configuration not stated),73% (active)
13,Nc1ccc2c(c1)C(=O)c1c(F)cccc1-2,0%
14,CN(C)/C(=N/C(=S)Nc1ccccc1)SCc1ccccc1,7%
15,CCN(CC)C(=S)N/N=C(\C)c1ccccc1O,42%
16,CC(C)OC(=O)NNc1cc(Cl)ccc1Cl,44%
17,CC(C)CCC[C@@H](C)[C@H]1CC[C@H]2[C@@H]3CC[C@H]4C[C@H](N)CC[C@]4(C)[C@H]3CC[C@]12C,6%
18,O=C1c2ccccc2-c2ccc(N=Cc3ccccc3)cc21,-4%

# — PubChem BioAssay (NCI)
